# Results reported in PubChem BioAssay AID1159580 (chemical genetic matrix, 2015).
# The campaign covered roughly 5,500 compounds. About 2,000 (36%) were called active. Another 18% or so got no clear call; they are omitted. The list shows a part of the results. Unmarked numbers belong to inactive results. Rule as the data show it: active = normalized growth mostly below about 0.91 (no sharp cut-off); inconclusive = no clear call, values can overlap the other calls; inactive = mostly above about 0.92.
# Assay: chemical genetic growth profiling, strain panel (AID 1159580);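 also: tested at 20 µM; growth read once vehicle control cultures reached saturation at 30 °C; 1 = growth at the plate median or of vehicle wells; lower values mean less growth of the strain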
# Settings: S. cerevisiae deletion strains, growth OD
structure (smiles),measurement,setting,value
COC1C(O)C(O[C@H]2CC[C@]3(C=O)C4C(CC[C@]3(O)C2)[C@@]2(O)CC[C@H](C3=CC(=O)OC3)[C@@]2(C)C[C@H]4OC(C)=O)OC(C)C1OC(C)=O (some centres undefined),normalized growth,"locus YAL021C, strain ccr4, active compounds read low",0.977
same,normalized growth,"locus YAL026C, strain drs2, active compounds read low",1.02
same,normalized growth,"locus YAL030W, strain snc1, active compounds read low",0.977
same,normalized growth,"locus YBL061C, strain skt5, active compounds read low",1.02
same,normalized growth,"locus YBR009C, strain hhf1, active compounds read low",0.973
same,normalized growth,"locus YBR021W, strain FUR4, active compounds read low",1.02
same,normalized growth,"locus YBR023C, strain chs3, active compounds read low",1.01
same,normalized growth,"locus YBR171W, strain sec66, active compounds read low",1.04
same,normalized growth,"locus YBR229C, strain ROT2, active compounds read low",1.02
same,normalized growth,"locus YBR231C, strain swc5, active compounds read low",1
same,normalized growth,"locus YBR279W, strain paf1, active compounds read low",1.01
same,normalized growth,"locus YCL011C, strain gbp2, active compounds read low",1
same,normalized growth,"locus YCL016C, strain dcc1, active compounds read low",1
same,normalized growth,"locus YCL029C, strain bik1, active compounds read low",1.05
same,normalized growth,"locus YCL069W, strain vba3, active compounds read low",1.01
same,normalized growth,"locus YCR088W, strain abp1, active compounds read low",1.02
same,normalized growth,"locus YDL005C, strain med2, active compounds read low",1.01
same,normalized growth,"locus YDL035C, strain GPR1, active compounds read low",1.03
same,normalized growth,"locus YDL040C, strain nat1, active compounds read low",1.03
same,normalized growth,"locus YDL074C, strain BRE1, active compounds read low",1.04
same,normalized growth,"locus YDL101C, strain DUN1, active compounds read low",1.02
same,normalized growth,"locus YDL134C, strain PPH21, active compounds read low",1.03
same,normalized growth,"locus YDL185W, strain tfp1, active compounds read low",1.01
same,normalized growth,"locus YDL192W, strain arf1, active compounds read low",1.03
same,normalized growth,"locus YDR001C, strain nth1, active compounds read low",1.02
same,normalized growth,"locus YDR069C, strain doa4, active compounds read low",0.951
same,normalized growth,"locus YDR101C, strain arx1, active compounds read low",1.04
same,normalized growth,"locus YDR137W, strain rgp1, active compounds read low",1.04
same,normalized growth,"locus YDR159W, strain sac3, active compounds read low",0.966
same,normalized growth,"locus YDR162C, strain NBP2, active compounds read low",1.06
same,normalized growth,"locus YDR195W, strain ref2",1.01
same,normalized growth,"locus YDR297W, strain sur2, active compounds read low",0.956
same,normalized growth,"locus YDR318W, strain mcm21, active compounds read low",1.03
same,normalized growth,"locus YDR334W, strain swr1, active compounds read low",1.02
same,normalized growth,"locus YDR335W, strain msn5, active compounds read low",0.982
same,normalized growth,"locus YDR388W, active compounds read low",1.07
same,normalized growth,"locus YDR392W, strain spt3, active compounds read low",1.04
same,normalized growth,"locus YDR502C, strain sam2, active compounds read low",1.03
same,normalized growth,"locus YEL003W, strain gim4, active compounds read low",1.02
same,normalized growth,"locus YEL037C, strain rad23, active compounds read low",1.01
same,normalized growth,"locus YEL061C, strain CIN8 (second series), active compounds read low",1.02
same,normalized growth,"locus YER015W, strain faa2, active compounds read low",1
same,normalized growth,"locus YER016W, strain bim1, active compounds read low",1.01
same,normalized growth,"locus YER110C, active compounds read low",1.09
same,normalized growth,"locus YER111C, strain swi4, active compounds read low",1.02
same,normalized growth,"locus YER155C, strain BEM2 (second series), active compounds read low",1.04
same,normalized growth,"locus YER155C, strain BEM2, active compounds read low",1.03
same,normalized growth,"locus YER167W, strain BCK2, active compounds read low",1.03
same,normalized growth,"locus YFR010W, strain ubp6, active compounds read low",1.04
same,normalized growth,"locus YGL078C, strain dbp3, active compounds read low",1.03
same,normalized growth,"locus YGL167C, strain pmr1, active compounds read low",1.02
same,normalized growth,"locus YGL173C, strain kem1, active compounds read low",1.03
same,normalized growth,"locus YGL227W, strain vid30, active compounds read low",1.02
same,normalized growth,"locus YGL240W, strain doc1, active compounds read low",0.973
same,normalized growth,"locus YGL248W, strain PDE1, active compounds read low",1.04
same,normalized growth,"locus YGL253W, strain hxk2, active compounds read low",0.984
same,normalized growth,"locus YGR135W, strain pre9, active compounds read low",1.03
same,normalized growth,"locus YGR252W, strain gcn5, active compounds read low",1.22
same,normalized growth,"locus YHR013C, strain ard1, active compounds read low",1.01
same,normalized growth,"locus YHR027C, strain rpn1, active compounds read low",0.996
same,normalized growth,"locus YHR079C, strain IRE1 (second series), active compounds read low",1.01
same,normalized growth,"locus YHR094C, strain hxt1, active compounds read low",1.11 [resistant] (active)
same,normalized growth,"locus YHR129C, strain ARP1, active compounds read low",1.03
same,normalized growth,"locus YHR142W, strain chs7, active compounds read low",1.03
same,normalized growth,"locus YHR200W, strain rpn10, active compounds read low",1.04
same,normalized growth,"locus YIL066C, strain RNR3, active compounds read low",1.04
same,normalized growth,"locus YIL073C, strain SPO22, active compounds read low",1.1
same,normalized growth,"locus YIL125W, strain kgd1, active compounds read low",0.996
same,normalized growth,"locus YIR030C, strain dcg1, active compounds read low",1.01
same,normalized growth,"locus YJL092W, strain hpr5, active compounds read low",1.02
same,normalized growth,"locus YJL095W, strain BCK1 (second series), active compounds read low",0.974
same,normalized growth,"locus YJL095W, strain BCK1, active compounds read low",1.07
same,normalized growth,"locus YJL115W, strain asf1, active compounds read low",1.01
same,normalized growth,"locus YJL129C, strain trk1, active compounds read low",1.04
same,normalized growth,"locus YJL134W, strain LCB3, active compounds read low",1.01
same,normalized growth,"locus YJL154C, strain vps35, active compounds read low",1.01
same,normalized growth,"locus YJL164C, strain tpk1, active compounds read low",1.02
same,normalized growth,"locus YJL166W, strain qcr8, active compounds read low",0.991
same,normalized growth,"locus YJL168C, strain set2, active compounds read low",1.03
same,normalized growth,"locus YJL187C, strain SWE1 (second series), active compounds read low",1.03
same,normalized growth,"locus YJR043C, strain POL32, active compounds read low",1.02
same,normalized growth,"locus YJR075W, strain HOC1, active compounds read low",1.01
same,normalized growth,"locus YKL009W, strain mrt4, active compounds read low",0.959
same,normalized growth,"locus YKL068W, active compounds read low",1.1 [resistant] (active)
same,normalized growth,"locus YKL085W, strain MDH1 (second series), active compounds read low",1.1 [resistant] (active)
same,normalized growth,"locus YKL085W, strain MDH1, active compounds read low",1.1 [resistant] (active)
same,normalized growth,"locus YKL160W, strain elf1, active compounds read low",1.02
same,normalized growth,"locus YKR001C, strain vps1, active compounds read low",1.02
same,normalized growth,"locus YKR026C, strain gcn3, active compounds read low",1.02
same,normalized growth,"locus YKR091W, strain srl3, active compounds read low",1.02
same,normalized growth,"locus YLL001W, strain dnm1, active compounds read low",1.02
same,normalized growth,"locus YLL026W, active compounds read low",1
same,normalized growth,"locus YLL041C, strain sdh2, active compounds read low",0.985
same,normalized growth,"locus YLR027C, strain aat2, active compounds read low",0.979
same,normalized growth,"locus YLR039C, strain RIC1, active compounds read low",1.1
same,normalized growth,"locus YLR058C, strain SHM2, active compounds read low",1.02
same,normalized growth,"locus YLR102C, strain apc9, active compounds read low",1.17 [resistant] (active)
same,normalized growth,"locus YLR221C, strain rsa3, active compounds read low",0.988
same,normalized growth,"locus YLR258W, strain gsy2, active compounds read low",0.973
same,normalized growth,"locus YLR262C, strain YPT6 (second series), active compounds read low",1.05
same,normalized growth,"locus YLR268W, strain sec22, active compounds read low",1.03
same,normalized growth,"locus YLR320W, strain mms22, active compounds read low",1.02
same,normalized growth,"locus YLR342W, strain FKS1, active compounds read low",1.01
same,normalized growth,"locus YLR357W, strain rsc2, active compounds read low",1.03
same,normalized growth,"locus YLR370C, strain arc18, active compounds read low",0.98
same,normalized growth,"locus YLR371W, strain rom2, active compounds read low",1.16 [resistant] (active)
same,normalized growth,"locus YLR384C, strain iki3, active compounds read low",0.987
same,normalized growth,"locus YLR418C, strain cdc73, active compounds read low",1.02
same,normalized growth,"locus YML016C, strain PPZ1, active compounds read low",1.02
same,normalized growth,"locus YML032C, strain rad52, active compounds read low",1.03
same,normalized growth,"locus YML120C, strain ndi1, active compounds read low",0.969
same,normalized growth,"locus YML124C, strain tub3, active compounds read low",1.02
same,normalized growth,"locus YMR058W, strain fet3, active compounds read low",1.02
same,normalized growth,"locus YMR078C, strain ctf18, active compounds read low",1.07
same,normalized growth,"locus YMR125W, strain sto1, active compounds read low",1.02
same,normalized growth,"locus YMR129W, active compounds read low",0.978
same,normalized growth,"locus YMR205C, strain PFK2, active compounds read low",0.986
same,normalized growth,"locus YMR223W, strain ubp8, active compounds read low",1.01
same,normalized growth,"locus YMR231W, strain pep5, active compounds read low",1.02
same,normalized growth,"locus YMR263W, strain SAP30, active compounds read low",1.04
same,normalized growth,"locus YMR307W, strain GAS1, active compounds read low",1.07
same,normalized growth,"locus YNL067W, strain RPL9B, active compounds read low",1.02
same,normalized growth,"locus YNL071W, strain lat1, active compounds read low",1.03
same,normalized growth,"locus YNL209W, strain ssb2, active compounds read low",0.994
same,normalized growth,"locus YNL233W, strain BNI4, active compounds read low",1.04
same,normalized growth,"locus YNL248C, strain rpa49, active compounds read low",1.01
same,normalized growth,"locus YNL250W, strain rad50, active compounds read low",1.04
same,normalized growth,"locus YNL271C, strain bni1, active compounds read low",1.02
same,normalized growth,"locus YNL298W, strain CLA4, active compounds read low",1.07
same,normalized growth,"locus YNL307C, strain MCK1, active compounds read low",1.12 [resistant] (active)
same,normalized growth,"locus YNL322C, strain KRE1 (second series), active compounds read low",1.02
same,normalized growth,"locus YNR049C, strain mso1, active compounds read low",0.972
same,normalized growth,"locus YNR052C, strain pop2, active compounds read low",1.13 [resistant] (active)
same,normalized growth,"locus YOL012C, strain htz1",1.05
same,normalized growth,"locus YOL147C, strain pex11, active compounds read low",1.02
same,normalized growth,"locus YOR001W, strain rrp6, active compounds read low",0.97
same,normalized growth,"locus YOR061W, strain CKA2, active compounds read low",1.04
same,normalized growth,"locus YOR069W, strain VPS5, active compounds read low",1.02
same,normalized growth,"locus YOR070C, strain gyp1, active compounds read low",0.989
same,normalized growth,"locus YOR080W, strain dia2, active compounds read low",1.01
same,normalized growth,"locus YOR083W, strain WHI5, active compounds read low",1.03
same,normalized growth,"locus YOR106W, strain vam3, active compounds read low",1.01
same,normalized growth,"locus YOR136W, strain idh2, active compounds read low",1.03
same,normalized growth,"locus YOR144C, strain elg1, active compounds read low",1.03
same,normalized growth,"locus YOR184W, strain ser1, active compounds read low",1.05
same,normalized growth,"locus YOR265W, strain rbl2, active compounds read low",0.993
same,normalized growth,"locus YOR270C, strain vph1, active compounds read low",1.04
same,normalized growth,"locus YOR290C, strain snf2, active compounds read low",1.03
same,normalized growth,"locus YOR316C, strain cot1, active compounds read low",1.08
same,normalized growth,"locus YPL051W, strain arl3, active compounds read low",1.02
same,normalized growth,"locus YPL078C, strain atp4, active compounds read low",1.01
same,normalized growth,"locus YPL106C, strain sse1, active compounds read low",1.05
same,normalized growth,"locus YPL240C, strain hsp82, active compounds read low",1.01
same,normalized growth,"locus YPL241C, strain CIN2, active compounds read low",1.01
same,normalized growth,"locus YPR119W, strain clb2, active compounds read low",1.11 [resistant] (active)
same,normalized growth,"locus YPR141C, strain kar3, active compounds read low",0.98
same,normalized growth,"locus YPR163C, strain tif3, active compounds read low",1.03
same,normalized growth,"locus YPR167C, strain met16, active compounds read low",1.02
same,normalized growth,"strain wtn01, active compounds read low",1.02
